# An excerpt weighted towards active compounds, which were near 3.8% of everything screened.
# Sfp PPTase inh: inhibitors of Bacillus subtilis Sfp phosphopantetheinyl transferase; Q9F4F7; Potency, µM, inactives show largest response in the series, negative = inhibition, usual class: inhibitors; Biochemical Sfp PPTase activity, qHTS; hit rate 3.5% among 310,000;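 note: the enzyme is Sfp with the accession as filed and its product quenches rhodamine fluorescence; 0% = enzyme reaction without inhibitor and -100% = no enzyme wells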
#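 Step 1, compound plus 15 nM Sfp-PPTase, 15 min, room temperature. Step 2, add rhodamine-CoA (5 uM) and BHQ-2-YbbR (12.5 uM). Step 3, read 525/598 nm fluorescence at 0 and 30 min.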
# VDR inhibitor: inhibitors of human vitamin D receptor; P11473; VDR-SRC2-3 peptide fluorescence polarization, 2 h; Potency, µM, inactives show max response, negative = inhibition, hits mostly inhibitors; hit rate 0.93% among 400,000
#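 The screen uses fluorescence polarization to detect compounds that interfere with recruitment of the SRC2-3 coactivator peptide to VDR; plates are read after 2 h at room temperature.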
# GLS inh: inhibitors of human glutaminase (GLS); GLS enzymatic activity, qHTS titration; Potency, µM (titrated, usually from 45.5 µM), for inactives: at the top dose activity change, negative = inhibition, actives largely listed as inhibitors; hit rate 0.21% among 410,000
#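 Human kidney-isoform GLS in 45 mM KH2PO4 pH 8.2, 0.02% Tween-20, with compound, started with 1mM L-Glutamine (added stock). Glutamate oxidase/HRP/Amplex red coupled fluorescence read at start and after 30 min at RT.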
# KAT2A inh: blocks human GCN5L2 histone acetyltransferase; GCN5L2 HAT assay, ThioGlo1 CoA-SH fluorescence; hit rate 0.21% among 390,000; Potency, µM (series often up to 58.9 µM), without a hit: at the top dose activity change, negative = inhibition, most hits filed as inhibitors
# Target sequence (Q92830 whole entry, looked up): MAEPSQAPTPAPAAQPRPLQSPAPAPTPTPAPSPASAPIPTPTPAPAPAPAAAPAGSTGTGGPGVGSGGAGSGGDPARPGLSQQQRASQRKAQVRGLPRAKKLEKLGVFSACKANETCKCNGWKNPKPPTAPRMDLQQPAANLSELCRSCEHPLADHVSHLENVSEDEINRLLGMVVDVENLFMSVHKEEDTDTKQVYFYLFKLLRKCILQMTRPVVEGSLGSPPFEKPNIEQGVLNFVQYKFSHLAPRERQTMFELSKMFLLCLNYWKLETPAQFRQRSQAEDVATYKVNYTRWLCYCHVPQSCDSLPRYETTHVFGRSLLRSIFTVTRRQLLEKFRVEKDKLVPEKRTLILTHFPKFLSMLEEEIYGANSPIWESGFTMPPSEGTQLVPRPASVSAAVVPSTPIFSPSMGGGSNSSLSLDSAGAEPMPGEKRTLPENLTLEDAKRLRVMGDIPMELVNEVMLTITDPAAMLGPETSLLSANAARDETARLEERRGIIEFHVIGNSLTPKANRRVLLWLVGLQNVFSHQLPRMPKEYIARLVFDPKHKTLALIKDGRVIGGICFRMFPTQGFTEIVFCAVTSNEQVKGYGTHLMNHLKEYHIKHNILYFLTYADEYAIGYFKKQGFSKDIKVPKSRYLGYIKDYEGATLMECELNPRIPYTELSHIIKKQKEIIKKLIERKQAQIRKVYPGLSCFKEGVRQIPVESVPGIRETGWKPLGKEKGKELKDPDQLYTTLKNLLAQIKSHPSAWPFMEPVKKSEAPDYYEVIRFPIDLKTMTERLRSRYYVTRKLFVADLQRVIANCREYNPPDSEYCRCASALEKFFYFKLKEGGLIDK
#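 ThioGlo1-coupled HAT assay: 20nM GCN5L2, 70uM acetyl-CoA, 75uM H3(1-25) peptide, pH 7.5. Fluorescence read at 340/540nm at start and after 20 min at room temperature.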
# rTrxR1 inhibitor: rat TrxR1 inhibition | recombinant rTrxR1, NADPH fluorescence consumption, selenite substrate | O89049 | hit rate 1% among 390,000 | Potency, µM (titrated, usually from 114 µM), inactives show at the top dose activity change, negative = inhibition, most hits filed as inhibitors; note: nearly all actives have a fitted effect of over 65% in size
#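 Rat TrxR1 (90 nM in the dispensed reagent) was pre-reduced with 400 uM NADPH for 5 min at room temperature, then incubated with compound for 15 min. After 400 uM selenite was added, NADPH fluorescence (Ex 340/Em 450 nm) was followed for 8 min.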
# TrxR1 substrate: is turned over as a substrate by rat TrxR1 | AID 588456 | Potency, µM (doses to about 114 µM), for the others: at the highest dose activity change, negative = substrate turnover | hit rate 0.01% among 390,000 | purified TrxR1 substrate turnover, NADPH consumption readout; note: nearly all actives have a fitted effect of over 50% in size
#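 Rat TrxR1, dispensed at 90 nM, was prereduced with 400 uM NADPH (final) for 5 min at ~22 deg C, then incubated with compound 15 min before 400 uM selenite. A first-read NADPH fluorescence drop versus no-compound background flagged substrates.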
# Numbers without * were called inactive; ? = inconclusive; nt = no result given; [ ] = another dose, or the depositor's remark. Calls come from the whole dose curve; as a rule, active = well fitted curve in the direction sought with a large enough effect; inconclusive = small, poorly fitted or top-dose-only effect, or another doubt; inactive = no such curve, though single readings can be large; an effect the other way counts as inactive or inconclusive. Unless noted, % is set by controls: 0 for no effect and ±100 for the full control effect; potency is the fitted concentration of half-maximal effect.
SMILES,Sfp PPTase inh,VDR inhibitor,GLS inh,KAT2A inh,rTrxR1 inhibitor,TrxR1 substrate
CCCNC(=O)c1nnsc1S(=O)(=O)c1ccc(Cl)cc1,13µM*,?,?,?,?,3%[57.1 µM]
NC(=O)CSc1nnc2sc3ccccc3n12,0%,2%,-2%,-2%,5%,2%
Cc1ccc(-n2ncc(C(=O)NCCCN3CCc4ccccc4C3)c2C2CCN(C(=O)OC(C)(C)C)CC2)c(C)c1,nt,1%,9%,-15%,12%,-6%
COC(=O)C1=C(C)NC(=S)NC1c1ccc(-c2cccc(Cl)c2)o1 (configuration not stated),7.1µM*,7%,-4%,-1%,6%[57.1 µM],-22%[57.1 µM]
COC(=O)c1ccc(CSc2cc(C)c3ccccc3n2)o1,25µM*,?,14%,-8%,16%[57.1 µM],6%[57.1 µM]
COc1cccc(CC2(CO)CCCN(Cc3ccc4c(c3)OCCO4)C2)c1 (configuration not stated),3%,11%,15%,-3%,2%,-1%
O=C(Nc1nccs1)c1cn2ccccc2n1,?,-3%,0%,3%,22%,11%
CC(C)CCNC(=O)CN(CCN1CCOCC1)C(=O)Cn1nnc(-c2ccc(F)cc2)n1,24%,16%,0%,2%,21%,3%
COC(=O)c1ccccc1NC(=S)NC(=O)c1ccccc1C,-3%,-5%,-7%,2%,11µM*,6%
Cc1ccc(/C=N/NC(=O)Cn2nc(C)c([N+](=O)[O-])c2C)o1,45µM*,20%,-20%,-6%,19%[57.1 µM],-12%[57.1 µM]
O=C(Nc1nc(C2C3CC4CC(C3)CC2C4)cs1)c1cc2cc([N+](=O)[O-])ccc2oc1=O (configuration not stated),-2%,-17%,-2%,-1%,17%[57.1 µM],6%[57.1 µM]
Fc1ccc(CNc2ccn3nc(-c4ccccc4)cc3n2)cc1,nt,nt,7%,nt,nt,nt
Cc1cc(C(=O)CSc2nc(N)cc(N)n2)c(C)n1CCc1ccc(F)cc1,-20%,0%,-1%,?,2%,0%
CN(C)CCNC(=S)Nc1ccc(Br)cc1,1%,9%,6%,-1%,2%[57.1 µM],5%[57.1 µM]
COC(=O)Cn1cnc2c(cnn2-c2ccc(OC)cc2)c1=O,25%,24%,-1%,2%,17%,6%
COc1ccc(N2C(=O)C3C4C=CC(CC4)C3C2=O)c([N+](=O)[O-])c1 (configuration not stated),13%,-2%,-8%,0%,4%,2%
Cc1ccc(-c2nc(=S)c3c(n2Cc2ccco2)CC(C)(C)OC3)cc1,56µM*,?,10%,-26%,?,8%
N#Cc1c(SCC(=O)Nc2cccc(F)c2)sc2c(O)cc(=O)[nH]c12,56µM*,-3%,-13%,-8%,13%[57.1 µM],-16%
COc1ccc(C(=O)NCc2n[nH]c(=S)n2-c2ccccc2)cc1OC,56µM*,-21%,20%,0%,2%,16%
O=C1NC(=O)/C(=C/c2ccc(-c3cccc([N+](=O)[O-])c3)o2)S1,89µM*,-2%,195%,-14%,19%[57.1 µM],15%[57.1 µM]
COc1ccc(C(=O)N(Cc2ccco2)Cc2cccs2)c(O)c1,?,4%,13%,-2%,-10%,3%
O=C(Nc1ccc2nc(C3CC3)n(Cc3ccccc3)c(=O)c2c1)C1CC1,7%,5%,1%,-2%,15%,9%
O=C(N/N=C/c1ccc(O)c(O)c1O)/C(=C/c1ccc([N+](=O)[O-])cc1)NC(=O)c1ccccc1,45µM*,?,-9%,-5%,?,-22%
Cc1cc(C)c2c(c1)[C@@H]1C=CC[C@@H]1[C@H](c1ccc(S(=O)(=O)N3CCOCC3)cc1)N2,10µM*,?,4%,-8%,2.8µM*,-4%
Cc1cc(SCC(=O)NN=C2CCN(C(C)C)CC2)c(C)cc1Br,19%,-12%,15%,-2%,-8%,-10%
SMILES,Sfp PPTase inh,VDR inhibitor,GLS inh,KAT2A inh,rTrxR1 inhibitor,TrxR1 substrate
COc1cc(NC(=O)COc2c(C)cc(C)cc2[N+](=O)[O-])c(OC)cc1Cl,50µM*,3%,-13%,-7%,1%[57.1 µM],0%[57.1 µM]
N#CC1(NC(=O)COC(=O)c2ccccc2[N+](=O)[O-])CCCCC1,nt,-1%,3%,0%,9%,4%
Nc1ccccc1N=Nc1ccccc1N,-2%,-19%,24%,-3%,1%,-7%
CCN1CCN(CCCNC(=O)c2ccc(/C=C3/Oc4ccccc4N(Cc4cccc(C)c4)C3=O)cc2)CC1,40µM*,-13%,-22%,-13%,26%,95%
CCc1cc2c(=O)n(Cc3ccco3)c(SCC(=O)NC3CCS(=O)(=O)C3)nc2s1 (configuration not stated),32µM*,-12%,1%,-5%,?,-6%
CCN(CC)S(=O)(=O)c1ccc(C)c(NC(=O)Cc2ccc(S(=O)(=O)N3CCOCC3)s2)c1,12%,-11%,0%,?,-3%,-1%
Clc1cccc[n+]1CCCCCC[n+]1ccccc1Cl,nt,nt,nt,nt,56µM*,-8%
Cc1ccc(-c2nn(-c3ccccc3)cc2C2CC(c3ccccc3)=NN2C(=O)CCC(=O)O)cc1 (configuration not stated),-20%,13%,?,-5%,-3%,-2%
Cn1c(=O)[nH]c(=O)c2c1nc(SCCN1CCCCC1)n2CCCc1ccccc1,3.5µM*,35µM*,4%,-4%,-2%,1%
Cc1ccc(C)n1C(CC(=O)O)c1ccc(C#N)cc1 (configuration not stated),18%,3%,15%,-2%,-14%[57.1 µM],-2%[57.1 µM]
COC(=O)CN1C(=S)N(c2ccc(Cl)cc2)C(=O)C1CC(=O)Nc1ccc(Cl)cc1 (configuration not stated),79µM*,-6%,-1%,-12%,14%,3%
Cc1ccccc1Cc1c(C)nc2nc(SCC(=O)NCCCN3CCCC3)nn2c1C,10%,-15%,-18%,-5%,9%,3%
O=S(=O)(Nc1cc(S(=O)(=O)N2CCOCC2)ccc1O)c1ccc2c(c1)OCCCO2,nt,25µM*,13%,?,-3%,2%
Cc1onc(-c2ccccc2Cl)c1C(=O)O/N=C(\N)c1cccc([N+](=O)[O-])c1,nt,nt,0%,nt,nt,nt
Cc1nnc(SCC(=O)Nc2ccc(S(=O)(=O)N3CCCCC3)cc2)s1,-3%,14%,22%,3%,7%,-4%
COc1ccc(NC(=O)CSc2ccc(-c3ccco3)nn2)cc1,32µM*,-16%,2%,-20%,50µM*,-9%
